Counter-ions that a name gives are not always drawn. ± gives the standard deviation of the averaged measurements. Over roughly 1,300 compounds, “normalised cell viability” has its median near 1; the lowest 2% begin near 0.15. For the sample, the lowest values were picked, then their nearest neighbours and some compounds at random.
Tested on: V-C8 + BRCA2 (BRCA2-proficient hamster cells)
Experiment: normalised cell viability (fraction of plate median); higher = more viable cells (less toxic)
Details: 5 µM
How it was run: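 Library drugs, held as 10 mM stocks in DMSO, were diluted to 5 μM in 100 μl medium and added to 96-well plates of V-C8 hamster cells, either lacking BRCA2 or with BRCA2 restored, 24 h after seeding. Plates ran for 3 days (screen 1) or 6 days (screen 2), alongside solvent-only wells. Viability came from a resazurin readout, median-plate normalised, as the mean of triplicate wells.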

SMILES	normalised cell viability (treatment time: 3 days)	normalised cell viability (treatment time: 6 days)
CCN(CCO)CCCC(C)Nc1ccnc2cc(Cl)ccc12 (stereo not drawn) [Hydroxychloroquine sulfate]	0.606 ± 0.024	0.666 ± 0.032
O=C1c2c(O)cccc2Cc2cccc(O)c21 [Anthralin]	0.979 ± 0.036	0.978 ± 0.018
O=C1c2c(O)ccc(O)c2C(=O)c2c(NCCNCCO)ccc(NCCNCCO)c21 [Mitoxantrone dihydrochloride]	0.123 ± 0.0098	0.124 ± 0.0098
CC(C)COCC(CN(Cc1ccccc1)c1ccccc1)N1CCCC1 (stereo not drawn) [Bepridil hydrochloride]	0.938 ± 0.069	0.828 ± 0.035
COCCCC/C(=N\OCCN)c1ccc(C(F)(F)F)cc1 [Fluvoxamine maleate]	0.97 ± 0.029	1.17 ± 0.13
CC(=O)Nc1c(I)c(NC(C)=O)c(I)c(C(=O)O)c1I [Diatrizoic acid dihydrate]	0.996 ± 0.035	1.05 ± 0.077
NCCc1c[nH]cn1 [Histamine dihydrochloride]	0.994 ± 0.016	0.991 ± 0.064
O=C(O)c1ccccc1OP(=O)(O)O [Fosfosal]	0.966 ± 0.055	1.06 ± 0.1
CC(C)NCC(O)c1ccc2ccccc2c1 (stereo not drawn) [Pronethalol hydrochloride]	0.972 ± 0.037	0.995 ± 0.041
Cc1cc(/C=C/c2ccc3cc(N(C)C)ccc3[n+]2C)c(C)n1-c1ccccc1 [Pyrvinium pamoate]	0.144 ± 0.0086	0.171 ± 0.014
O=C(CCCCCCC(=O)Nc1ccccc1)NO [Vorinostat]	0.132 ± 0.0091	0.17 ± 0.021
CO/N=C(\C(=O)N[C@@H]1C(=O)N2C(C(=O)O)=C(C[N+]3(C)CCCC3)CS[C@H]12)c1csc(N)n1 [Cefepime hydrochloride]	0.933 ± 0.092	0.888 ± 0.098
NC(=O)c1cnccn1 [Pyrazinamide]	1.14 ± 0.039	1.02 ± 0.043
CN1CCCC(CC2c3ccccc3Sc3ccccc32)C1 (stereo not drawn) [Metixene hydrochloride]	0.867 ± 0.014	0.888 ± 0.012
CS(=O)(=O)c1ccc([C@@H](O)[C@@H](CO)NC(=O)C(Cl)Cl)cc1 [Thiamphenicol]	0.9701 ± 0.0087	0.927 ± 0.02
CC(=O)Oc1cccc2c1C(=O)c1c(OC(C)=O)cc(C(=O)O)cc1C2=O [Diacerein]	0.749 ± 0.038	0.796 ± 0.027
CC(=O)[C@@]12O[C@](C)(c3ccccc3)O[C@@H]1C[C@H]1[C@@H]3CCC4=CC(=O)CC[C@]4(C)[C@H]3CC[C@@]12C [Algestone acetophenide]	0.968 ± 0.025	1.07 ± 0.1
CCN(Cc1ccncc1)C(=O)C(CO)c1ccccc1 (stereo not drawn) [Tropicamide]	1.065 ± 0.0083	1.01 ± 0.043
CC(=O)Nc1ccc(CC(=O)O)cc1 [Actarit]	1.038 ± 0.0059	1.07 ± 0.12
O=C1NCC2(CCN(CCc3ccccc3)CC2)O1 [Fenspiride hydrochloride]	1.03 ± 0.051	1.06 ± 0.068
CO[C@H]1C[C@H](O[C@H]2[C@H](C)[C@@H](O[C@@H]3O[C@H](C)C[C@H](N(C)C)[C@H]3OC(C)=O)[C@@H](C)C[C@@]3(CO3)C(=O)[C@H](C)[C@@H](OC(C)=O)[C@@H](C)[C@@H](C)OC(=O)[C@@H]2C)O[C@@H](C)[C@@H]1OC(C)=O [Troleandomycin]	1.08 ± 0.027	1.06 ± 0.04
O=C(NCC1CCCCN1)c1cc(OCC(F)(F)F)ccc1OCC(F)(F)F (stereo not drawn) [Flecainide acetate]	1.12 ± 0.066	1.02 ± 0.12
CCCCCCCCNC(C)C(O)c1ccc(SC(C)C)cc1 (stereo not drawn) [Suloctidil]	0.653 ± 0.045	0.743 ± 0.068

SMILES	normalised cell viability (treatment time: 3 days)	normalised cell viability (treatment time: 6 days)
CCOC(=O)[N-]c1c[n+](N2CCOCC2)no1 [Molsidomine]	1.04 ± 0.05	1.1 ± 0.028
CS(=O)(=O)c1ccc(C2=C(c3ccccc3)C(=O)OC2)cc1 [Rofecoxib]	1 ± 0.039	1.02 ± 0.06
CCN(CC)CCN[C@@H](C(=O)OCCC(C)C)c1ccccc1 [Camylofine chlorhydrate]	0.957 ± 0.014	0.998 ± 0.096
CCN(CC)C(=O)/C(C#N)=C/c1cc(O)c(O)c([N+](=O)[O-])c1 [Entacapone]	0.944 ± 0.013	1.03 ± 0.03
Clc1ccc(C(c2ccccc2Cl)C(Cl)Cl)cc1 (stereo not drawn) [Mitotane]	1.02 ± 0.035	1.01 ± 0.076
Cn1c(=O)c2c(ncn2C)n(C)c1=O [Caffeine]	0.998 ± 0.053	0.996 ± 0.057
CC(C)NCC(O)c1ccc(O)c(O)c1 (single isomer, unassigned; (+)) [(+)-Isoproterenol (+)-bitartrate salt]	1 ± 0.048	1.05 ± 0.07
CCOC(=O)c1ccc(N)cc1 [Benzocaine]	0.871 ± 0.023	0.9583 ± 0.0066
CC(C)(C)NCC(O)COc1cccc2c1CCC(=O)N2 (stereo not drawn) [Carteolol hydrochloride]	1.06 ± 0.052	1.06 ± 0.044
CN1CCCN=C1/C=C/c1cccs1 [Pyrantel tartrate]	1.04 ± 0.05	1.03 ± 0.026
CC(=O)NC[C@H]1CN(c2ccc(N3CCOCC3)c(F)c2)C(=O)O1 [Linezolid]	1.06 ± 0.11	1.04 ± 0.04
CN(C)CCN(Cc1cccs1)c1ccccn1 [Methapyrilene hydrochloride]	1.12 ± 0.021	1.04 ± 0.042
CCN(CC)CCCC(C)Nc1ccnc2cc(Cl)ccc12 (stereo not drawn) [Chloroquine diphosphate]	0.852 ± 0.023	0.938 ± 0.082
COc1ccc(C(=O)CC(=O)c2ccc(C(C)(C)C)cc2)cc1 [Avobenzone]	1.02 ± 0.057	1.04 ± 0.12
O=C1c2cccc(O)c2C(=O)c2c(O)cccc21 [1,8-Dihydroxyanthraquinone]	0.853 ± 0.051	0.914 ± 0.076
N=C(NCCCCCCNC(=N)NC(=N)Nc1ccc(Cl)cc1)NC(=N)Nc1ccc(Cl)cc1 [Chlorhexidine]	0.117 ± 0.0076	0.103 ± 0.0066
Nc1ccc(/N=N/c2ccccc2)c(N)n1 [Phenazopyridine hydrochloride]	1.02 ± 0.039	1.04 ± 0.035
CC(=O)[C@H]1CC[C@H]2[C@@H]3CC=C4C[C@@H](O)CC[C@]4(C)[C@H]3CC[C@]12C [Pregnenolone]	1 ± 0.067	1.07 ± 0.12
O=C(CCCN1CC=C(n2c(=O)[nH]c3ccccc32)CC1)c1ccc(F)cc1 [Droperidol]	1.05 ± 0.013	1.07 ± 0.015
NS(=O)(=O)c1cc(Cl)c(Cl)c(S(N)(=O)=O)c1 [Dichlorphenamide]	1.09 ± 0.05	0.961 ± 0.035
N=C(N)NC(=N)NCCc1ccccc1 [Phenformin hydrochloride]	1.01 ± 0.029	0.9752 ± 0.0082
CC(C)[C@H]1CC[C@H](C(=O)N[C@H](Cc2ccccc2)C(=O)O)CC1 [Nateglinide]	1.04 ± 0.051	1.04 ± 0.091
Cc1cc(=O)n(-c2ccccc2)n1C [Antipyrine]	0.997 ± 0.038	1.02 ± 0.046

SMILES	normalised cell viability (treatment time: 3 days)	normalised cell viability (treatment time: 6 days)
CN(C)CCC[C@@]1(c2ccc(F)cc2)OCc2cc(C#N)ccc21 [Escitalopram]	1.1 ± 0.041	1.01 ± 0.067
CCOC(=O)[C@H](CCc1ccccc1)N[C@H]1CCc2ccccc2N(CC(=O)O)C1=O [Benazepril HCl]	1.03 ± 0.018	1.07 ± 0.029
O=C(CCCN1CCN(c2ccccn2)CC1)c1ccc(F)cc1 [Azaperone]	1.1 ± 0.34	0.902 ± 0.052
C[C@@H](O)[C@H]1C(=O)N2C(C(=O)O)=C(S[C@@H]3CN[C@H](C(=O)N(C)C)C3)[C@H](C)[C@H]12 [Meropenem]	1.02 ± 0.037	1.04 ± 0.053
CC(C)NC(=N)NC(=N)Nc1ccc(Cl)cc1 [Proguanil hydrochloride]	0.211 ± 0.013	0.203 ± 0.015
C[C@@H]1NC(=O)NC1=O [Methylhydantoin-5-(L)]	0.988 ± 0.053	1.07 ± 0.046
CCCCN1CCCCC1C(=O)Nc1c(C)cccc1C (stereo not drawn) [Bupivacaine hydrochloride]	0.962 ± 0.049	1.03 ± 0.038
CN(N=O)C(=O)N[C@@H](C=O)[C@@H](O)[C@H](O)[C@H](O)CO [Streptozotocin]	1.07 ± 0.073	1.06 ± 0.053
CCN1CCCC1CNC(=O)c1cc(S(=O)(=O)CC)c(N)cc1OC (stereo not drawn) [Amisulpride]	0.974 ± 0.017	0.991 ± 0.058
CCN(CC)CCc1nc(-c2ccccc2)no1 [Oxalamine citrate salt]	1 ± 0.018	1.01 ± 0.03
CC1(C)S[C@@H]2[C@H](NC(=O)[C@H](C(=O)O)c3ccsc3)C(=O)N2[C@H]1C(=O)O [Ticarcillin sodium]	1.02 ± 0.021	1.04 ± 0.097
Clc1ccc(COC(Cn2ccnc2)c2ccc(Cl)cc2Cl)cc1 (stereo not drawn) [Econazole nitrate]	1 ± 0.025	1.04 ± 0.049
COc1cc([C@@H]2c3cc4c(cc3[C@@H](O[C@@H]3O[C@@H]5CO[C@@H](C)O[C@H]5[C@H](O)[C@H]3O)[C@H]3COC(=O)[C@H]23)OCO4)cc(OC)c1O [Etoposide]	0.141 ± 0.0097	0.15 ± 0.017
CC(C)NCC(O)c1cc(O)cc(O)c1 (stereo not drawn) [Metaproterenol sulfate, orciprenaline sulfate]	1.03 ± 0.023	1.04 ± 0.02
CN(Cc1cc(Br)cc(Br)c1N)C1CCCCC1 [Bromhexine hydrochloride]	0.949 ± 0.042	1.02 ± 0.072
O=C(CCCCC(=O)Nc1c(I)cc(I)c(C(=O)O)c1I)Nc1c(I)cc(I)c(C(=O)O)c1I [Iodipamide]	1.07 ± 0.05	1.02 ± 0.06
CC(=O)OCC(=O)[C@@]1(O)[C@H](C)C[C@H]2[C@@H]3CCC4=CC(=O)C=C[C@]4(C)[C@@]3(F)[C@@H](O)C[C@@]21C [Dexamethasone acetate]	1.08 ± 0.057	1.02 ± 0.056
CCN(CC)CCCC(C)Nc1c2ccc(Cl)cc2nc2ccc(OC)cc12 (stereo not drawn) [Quinacrine dihydrochloride dihydrate]	0.133 ± 0.0038	0.107 ± 0.0083
CCC1NC(=O)c2cc(S(N)(=O)=O)c(Cl)cc2N1 (stereo not drawn) [Quinethazone]	0.989 ± 0.058	0.989 ± 0.073
CCCCC(C)(O)C/C=C/[C@H]1[C@H](O)CC(=O)[C@@H]1CCCCCCC(=O)OC (mixture of isomers) [Misoprostol]	0.976 ± 0.09	1.03 ± 0.024
C=C1/C(=C\C=C2/CCC[C@]3(C)[C@@H]([C@H](C)CCCC(C)C)CC[C@@H]23)C[C@@H](O)C[C@@H]1O [Alfacalcidol]	0.751 ± 0.062	0.719 ± 0.094
Nc1ccc(C(=O)O)c(O)c1 [4-aminosalicylic acid]	0.944 ± 0.086	1.03 ± 0.043
O=C(CCCN1CCC(O)(c2ccc(Br)cc2)CC1)c1ccc(F)cc1 [Bromperidol]	0.976 ± 0.027	0.979 ± 0.038
